Screening results as filed in PubChem.
SMARCA2 activ: SMARCA2 function activation, primary screen | 370,000 compounds, 1% hits | activation, % at 9.1 µM | MG213 cells, MMTV-luciferase reporter, dexamethasone, overnight | AID 652017; in the data active = activation above about 7.8%
697 NFkB inh: inhibitors of the PMA/ionomycin-induced NF-kB reporter in 697 B cells; 697 B-cell NF-kB luciferase reporter, 16 h; inhibition, % at 4 µM; 330,000 compounds, 0.33% hits; in the data active = inhibition above about 35%
Jurkat NFkB inh: lowers PMA/ionomycin-induced NF-kB signal in Jurkat cells | PMA/ionomycin-induced NF-kB luciferase reporter, luminescence | inhibition, % at 4 µM | 330,000 compounds, 0.53% hits; in the data active = inhibition above about 50%
esBAF inh: blocks esBAF chromatin remodeling in mouse ES cells | Bmi1-luciferase knock-in reporter, 24 h; 100% = twice the neutral-well signal | reporter increase, % at 12.5 µM | 350,000 compounds, 2% hits; in the data active = activation above about 40%; inconclusive = no clear call, values can overlap the other calls;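 note: a rise in the Bmi1 reporter signal indicates esBAF inhibition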
Gli-Sufu antag: Gli-Sufu pathway antagonism | 340,000 compounds, 0.74% hits | inhibition, % at 5 µM | Sufu-KO-LIGHT fibroblasts, Gli luciferase reporter luminescence;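 active = inhibition above about 55%, limit read from the data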
esBAF Ring1 qPCR: confirmation of esBAF inhibitors: Ring1 de-repression in mouse ESCs | 550 tested, under 10 active | mouse ESC E14, Ring1 mRNA RT-qPCR fold change | fold change at 33 µM | shares compounds with esBAF inh | AID 743176;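 active = Ring1 gene expression raised more than 2-fold over untreated cells in both replicates at either tested dose; inconclusive = only one replicate above 2-fold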;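 note: Ring1 transcript normalised to actin housekeeping signal by TaqMan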
esBAF Fgf4 qPCR: confirmation of esBAF inhibitors: Fgf4 repression in mouse ESCs | shares compounds with esBAF inh | mouse ESC E14, Fgf4 mRNA qPCR fold change; active compounds read low | Fgf4 expression fold change at 33 µM | 550 compounds, 4% hits | AID 743177;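 active = Fgf4 expression under 0.8 fold of control in both repeat measurements at one or both tested doses; inconclusive = under 0.8 fold in just a single repeat measurement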;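 note: Fgf4 transcript normalised to actin in duplex TaqMan qPCR; cells exposed to compound for 24 h before lysis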
Bmi1 derepress: de-represses Bmi1 in mouse ESCs, confirming esBAF inhibition; shares compounds with esBAF inh; mouse ESE14 ES cells, Bmi1 mRNA qPCR fold; active compounds read high; fold change at 33 µM; 550 tested, under 10 active;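 active = Bmi1 expression fold change above 6 at either tested concentration, seen in replicate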;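 note: higher fold means more Bmi1 de-repression and stronger esBAF inhibition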
A549 tox SP: kills or reduces viability of A549 cells. shares compounds with esBAF inh. A549 cytotoxicity, plate reader. cell viability change % (negative = cytotoxic), % at 25 µM, hits read low. 550 tested, under 10 active. AID 743188; call rule not given here
HepG2 tox SP: HepG2 cell cytotoxicity at single point; shares compounds with esBAF inh; plate reader; active compounds read low; activity change, negative = inhibition, % at 25 µM; 550 compounds, 4% hits; AID 743189; in the data active = activity change below about -50%
HEK293 tox SP: cytotoxicity in HEK293 cells; activity change, negative = inhibition, % at 25 µM, hits read low; plate reader; shares compounds with esBAF inh; 550 compounds, 3% hits; in the data active = activity change below about -38%, passing the limit was not always enough
SMARCA2 conf: SMARCA2 activation, confirmation screen; shares compounds with SMARCA2 activ; MG213 cells, MMTV-luciferase with dexamethasone, luminescence, overnight; MG213 cells expressing E1A, Rb sequestered; DMSO wells 0%, reference activator 100%; activation, % at 9.1 µM; 3,500 compounds, 30% hits; AID 652260;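 active = activation above its plate's cutoff, the mean activation of tested wells plus 3 SD, cut at about 7.9% in these data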
GAL4-VP16 Luc: activates GAL4-VP16 luciferase, flagging SMARCA2 activator hits; shares compounds with SMARCA2 activ; HEK293 GAL4-VP16 pG5luc reporter, luciferase luminescence; scaled: DMSO wells 0%, SAHA wells 100%; activation, % at 9.1 µM; 3,500 compounds, 41% hits; AID 686939;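 active = activation above the solvent-only control well mean plus 3 SD, averaged across control plates, cut at about 5.2% in these data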
Of the large screens only hits and unclear results are named; the others gave an inactive call (follow-up assays come after a bar, where shown). Shown are actives, neighbours in structure and some others; about 3.3% of the full set was active somewhere.

C[C@H]1CN([C@@H](C)CO)C(=O)Cc2cc(NS(=O)(=O)c3ccccc3)ccc2O[C@@H]1CN(C)C(=O)Nc1ccc2c(c1)OCO2	none (no result: SMARCA2 activ, 697 NFkB inh, Jurkat NFkB inh, Gli-Sufu antag)
C[C@H](O)C#Cc1cnc2c(c1)C(=O)N([C@@H](C)CO)C[C@H](C)[C@@H](CN(C)Cc1ccc(-c3ccccc3)cc1)O2	none (no result: SMARCA2 activ, 697 NFkB inh, Jurkat NFkB inh, Gli-Sufu antag)
COc1cc(Cl)ccc1OCc1cc(C(=O)N2CCN(C3CCCCC3)CC2)no1	none (no result: 697 NFkB inh, Jurkat NFkB inh, Gli-Sufu antag)
COc1ccccc1CCNC(=O)CNC(=O)Cc1cccc2ccccc12	none
COc1ccc(Cl)cc1C(=O)NNC(=O)c1cccs1	SMARCA2 activ 12, esBAF inh 55 | esBAF Ring1 qPCR inactive | esBAF Fgf4 qPCR inactive | Bmi1 derepress inactive | A549 tox SP inactive | HepG2 tox SP inactive | HEK293 tox SP inactive | SMARCA2 conf inactive | GAL4-VP16 Luc inactive
COc1ccc(-c2c(NC(=O)C(C)C)n(C)c3ccccc3c2=O)cc1	none
COc1ccc(OCc2cc(C(=O)NC(C)c3csc(C)n3)no2)c(Cl)c1 (configuration not stated)	SMARCA2 activ 9.8, esBAF inh 66 | esBAF Ring1 qPCR inactive | esBAF Fgf4 qPCR inactive | Bmi1 derepress inactive | A549 tox SP inactive | HepG2 tox SP inactive | HEK293 tox SP inactive | SMARCA2 conf inactive | GAL4-VP16 Luc 6.0
Nc1cccc(N=[N+]([O-])c2cccc(N)c2)c1	SMARCA2 activ 8.8, esBAF inh 77 (no result: 697 NFkB inh, Jurkat NFkB inh) | esBAF Ring1 qPCR inactive | esBAF Fgf4 qPCR inactive | Bmi1 derepress inactive | A549 tox SP inactive | HepG2 tox SP inactive | HEK293 tox SP inactive | SMARCA2 conf 13 | GAL4-VP16 Luc 6.9
CCc1ccc2cc3c(cc2n1)C(=O)c1ccccc1-3	SMARCA2 activ 8.6, esBAF inh 61 (no result: 697 NFkB inh, Jurkat NFkB inh, Gli-Sufu antag) | esBAF Ring1 qPCR inactive | esBAF Fgf4 qPCR inconclusive | Bmi1 derepress inactive | A549 tox SP inactive | HepG2 tox SP inactive | HEK293 tox SP inactive | SMARCA2 conf 12 | GAL4-VP16 Luc 13
CSc1ccccc1NC(=O)c1cc(C(C)C)on1	SMARCA2 activ 8.0, esBAF inh 78 | esBAF Ring1 qPCR inactive | esBAF Fgf4 qPCR inconclusive | Bmi1 derepress inactive | A549 tox SP inactive | HepG2 tox SP inactive | HEK293 tox SP inactive | SMARCA2 conf inactive | GAL4-VP16 Luc 7.9
C[C@@H]1CN([C@@H](C)CO)C(=O)c2cccc(NS(=O)(=O)c3ccc(F)cc3)c2O[C@@H]1CN(C)Cc1ccc(Cl)c(Cl)c1	none (no result: SMARCA2 activ, 697 NFkB inh, Jurkat NFkB inh, Gli-Sufu antag)
Nc1ccccc1/C=C/c1ccccc1N	SMARCA2 activ 9.9, esBAF inh 112 (no result: 697 NFkB inh, Jurkat NFkB inh) | esBAF Ring1 qPCR inactive | esBAF Fgf4 qPCR inactive | Bmi1 derepress inactive | A549 tox SP inactive | HepG2 tox SP inactive | HEK293 tox SP inactive | SMARCA2 conf 14 | GAL4-VP16 Luc 10
Cn1cccc1C(=O)OCc1ccc(C(C)(C)C)cc1	SMARCA2 activ 11, esBAF inh 84 | esBAF Ring1 qPCR inactive | esBAF Fgf4 qPCR inconclusive | Bmi1 derepress inactive | A549 tox SP inactive | HepG2 tox SP inactive | HEK293 tox SP inactive | SMARCA2 conf inactive | GAL4-VP16 Luc 6.4
Cc1ccc(C)c(NC(=O)c2cc(-c3cc(C)c(C)cc3O)n[nH]2)c1	SMARCA2 activ 11, esBAF inh 57 | esBAF Ring1 qPCR inactive | esBAF Fgf4 qPCR inactive | Bmi1 derepress inactive | A549 tox SP inactive | HepG2 tox SP inactive | HEK293 tox SP inactive | SMARCA2 conf inactive | GAL4-VP16 Luc 5.9
COc1ccccc1C(=O)NCCC(=O)NC1CCC(C)CC1 (configuration not stated)	SMARCA2 activ 10, esBAF inh 73 | esBAF Ring1 qPCR inactive | esBAF Fgf4 qPCR inactive | Bmi1 derepress inactive | A549 tox SP inactive | HepG2 tox SP inactive | HEK293 tox SP inactive | SMARCA2 conf inactive | GAL4-VP16 Luc inactive
COCC(=O)Nc1ccc2c(c1)OC[C@H](C)N(C(=O)c1ccccc1)C[C@H](C)[C@@H](OC)CN(C)C2=O	none (no result: SMARCA2 activ, 697 NFkB inh, Jurkat NFkB inh, Gli-Sufu antag)
Fc1ccc(NC(=S)Nc2cccnc2)cc1	none
O=c1c2ccccc2sc2ccccc12	SMARCA2 activ 8.5, esBAF inh 57 (no result: 697 NFkB inh, Jurkat NFkB inh) | esBAF Ring1 qPCR inactive | esBAF Fgf4 qPCR inactive | Bmi1 derepress inactive | A549 tox SP inactive | HepG2 tox SP inactive | HEK293 tox SP inactive | SMARCA2 conf inactive | GAL4-VP16 Luc 5.9
CCNC(=O)[C@@H]1[C@@H](CO)[C@@H]2Cn3c(ccc(-c4ccccc4)c3=O)[C@H]1N2Cc1cccnc1	none (no result: SMARCA2 activ, 697 NFkB inh, Jurkat NFkB inh, Gli-Sufu antag)
Cc1ccc(CN2CC(C(=O)Nc3cc(C)ccn3)CC2=O)cc1 (configuration not stated)	SMARCA2 activ 10, esBAF inh 72 | esBAF Ring1 qPCR inactive | esBAF Fgf4 qPCR 0.44 | Bmi1 derepress inactive | A549 tox SP inactive | HepG2 tox SP inactive | HEK293 tox SP inactive | SMARCA2 conf 17 | GAL4-VP16 Luc 6.3
C[C@@H]1CCCCO[C@H](CN(C)Cc2ccccc2)[C@@H](C)CN([C@@H](C)CO)C(=O)c2cc(NS(=O)(=O)c3ccc(Cl)cc3)ccc2O1	none (no result: SMARCA2 activ, 697 NFkB inh, Jurkat NFkB inh, Gli-Sufu antag)
CO[C@@H]1CN(C)C(=O)c2cc(NC(C)=O)ccc2OC[C@@H](C)N(C(=O)CC2CC2)C[C@H]1C	none (no result: SMARCA2 activ, 697 NFkB inh, Jurkat NFkB inh, Gli-Sufu antag)
COC(=O)C1CCc2c(ccc3c2CCCC3)C1=O (configuration not stated)	SMARCA2 activ 11, esBAF inh 60 (no result: 697 NFkB inh, Jurkat NFkB inh) | esBAF Ring1 qPCR inactive | esBAF Fgf4 qPCR inactive | Bmi1 derepress inactive | A549 tox SP inactive | HepG2 tox SP inactive | HEK293 tox SP inactive | SMARCA2 conf inactive | GAL4-VP16 Luc 8.5
COc1ccc(CNc2ccc(-c3ccccc3OC)nn2)cc1	none
O=C(NC1CCCCC1)c1n[nH]c2c1CC(c1ccccc1)CC2 (configuration not stated)	SMARCA2 activ 8.0, esBAF inh 70 | esBAF Ring1 qPCR inactive | esBAF Fgf4 qPCR inactive | Bmi1 derepress inactive | A549 tox SP inactive | HepG2 tox SP inactive | HEK293 tox SP inactive | SMARCA2 conf inactive | GAL4-VP16 Luc 12
